Measured values: PubChem BioAssay (NCATS)
Several values for one entry are separate records, joined by “and”; a condition that tells them apart may be missing. Equal entries are not always repeated. Inconclusive results are not listed. Activity calls are given as the source filed them. Unless noted, calls follow the shape of the dose curve; as a rule, active = well fitted curve in the direction sought with a large enough effect; inconclusive = small, poorly fitted or top-dose-only effect, or another doubt; inactive = no such curve, though single readings can be large; an effect the other way counts as inactive or inconclusive.

Legend:
[1] = qHTS to identify inhibitors of the type 1 interferon - major histocompatibility complex class I in skeletal muscle: primary screen against the NCATS Mechanism Interrogation Plate v5.0 (MIPE) Libary (AID 1347411); also: nearly all actives have a fitted effect of over 65% in size; also: potency is read from the fitted curve at half-maximal effect;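 as to activity change, negative = inhibition: plate controls were vehicle for no effect and reference inhibitor for full effect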
Method in brief: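 Cells were genome-edited human myoblasts carrying a HiBit tag on endogenous HLA-B. They were treated with IFN-beta (4.0 ng/ml) and titrated compounds (top 46 uM) for 24 hrs before lytic HiBiT detection.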

[2] = Primary qHTS for inhibitors of nuclear receptor binding SET domain protein 2 (NSD2) in an isogenic RCH-ACV NSD2 p.E1099K mutant (9B) (AID 1645876); also: nearly all actives have a fitted effect of over 70% in size; also: potency is read from the fitted curve at half-maximal effect; as to activity change, negative = viability loss: % is scaled to controls: 0 for no effect and ±100 for the full control effect
[3] = Primary qHTS for inhibitors of nuclear receptor binding SET domain protein 2 (NSD2) in an RCH-ACV wild type WT cells (2C) (AID 1645877); also: nearly all actives have a fitted effect of over 70% in size; also: potency is read from the fitted curve at half-maximal effect; as to activity change, negative = cell killing: % is scaled to controls: 0 for no effect and ±100 for the full control effect
[4] = biological target: Glutathione peroxidase 1 (Homo sapiens) (UniProt P07203); test: Primary qHTS Assay for Inhibitors of Recombinant Selenoprotein Glutathione Peroxidase 1 (GPX1) (AID 1845191); also: nearly all actives have a fitted effect of over 65% in size; also: potency is read from the fitted curve at half-maximal effect
Method in brief: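 GR-coupled assay: compounds preincubated 30 min at room temperature with GPX1, then reaction started with CHP; final 10 nM GPX1, 1 mM GSH, 0.5 mM CHP, 0.5 mM NADPH, 100 nM GR, 0.01% BSA, pH 7.5 Tris buffer. NADPH fluorescence (340/450 nm) read at 0 and 15 min.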

[5] = biological target: Phospholipid hydroperoxide glutathione peroxidase GPX4 (Homo sapiens) (UniProt P36969); test: Primary qHTS Assay for Inhibitors of Recombinant Selenoprotein Glutathione Peroxidase 4 (GPX4) (AID 1845192); details: outcome: dose series up to 50 µM unless noted; also: nearly all actives have a fitted effect of over 65% in size; also: potency is read from the fitted curve at half-maximal effect; as to activity change, negative = inhibition: series mostly up to about 50 µM; % is scaled to controls: 0 for no effect and ±100 for the full control effect
Method in brief: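 GR-coupled assay: recombinant GPX4 preincubated 30 min with compound at room temperature; final 200 nM GPX4, 1 mM GSH, 0.5 mM cumene hydroperoxide, 0.5 mM NADPH, 100 nM GR, 0.01% BSA, pH 7.5 Tris. NADPH fluorescence (340/450 nm) read at 0 and 15 min.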

[6] = qHTS drug screen for cell cycle checkpoint inhibitors in PARPi-resistant BRCA-mutant ovarian cancer cell lines. (AID 1963452; calls by dose curve); details: PEO1/OlaR viability, CellTiter-Glo luminescence, 96 h, stronger effect = lower value
Method in brief: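 PEO1, PEO4 and PEO1/OlaR ovarian cancer cells, 600 per well, exposed 96 h at 37C to a dilution series. Viability read by CellTiter-Glo luminescence, normalized to DMSO and empty wells; activity summarized as Z-AUC.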

[7] = measured here: PEO1 parental Z-AUC

Glutathione peroxidase 1 (Homo sapiens), sequence (P07203 whole entry, looked up): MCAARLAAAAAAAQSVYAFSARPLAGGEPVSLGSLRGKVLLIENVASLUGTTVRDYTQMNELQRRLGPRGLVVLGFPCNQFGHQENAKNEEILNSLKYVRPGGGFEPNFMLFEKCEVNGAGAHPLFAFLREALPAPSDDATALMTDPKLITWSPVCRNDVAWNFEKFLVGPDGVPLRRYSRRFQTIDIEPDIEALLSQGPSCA
Phospholipid hydroperoxide glutathione peroxidase GPX4 (Homo sapiens), sequence (P36969 whole entry, looked up): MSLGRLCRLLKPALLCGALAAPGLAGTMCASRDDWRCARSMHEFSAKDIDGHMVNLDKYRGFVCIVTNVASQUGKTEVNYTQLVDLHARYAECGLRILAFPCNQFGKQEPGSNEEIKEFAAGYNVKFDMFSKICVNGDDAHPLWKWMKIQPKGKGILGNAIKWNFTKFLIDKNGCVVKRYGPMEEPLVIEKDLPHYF

With `Cc1cccc(/C=N/Nc2cc(N3CCOCC3)nc(OCCc3ccccn3)n2)c1` the Potency [1] was “inactive”, the Potency [2] was 0.468 µM (active) and the Potency [3] was 296 nM (active). For the same molecule, the Potency [4] was “inactive”, the Potency [5] was “inactive” and the Z-AUC [6] was 0.655 (inactive). It also gave a Z-AUC [6, 7] of 0.0151 and a Z-AUC ([6]; measured here: PEO4 Z-AUC) of 0.106.
With `NS(=O)(=O)c1ccc(Cc2c(-c3cccc(-c4ccccc4)c3)nn(-c3nc(C(=O)O)cs3)c2CC2CC2)cc1` the Potency [1] was “inactive”, the Potency [3] was 5250 nM (active) and the Potency [4] was “inactive”. The Potency [5] was 6.4 µM (active), the Z-AUC [6] was -1.08 (inactive) and the Z-AUC [6, 7] was -0.77. It also gave a Z-AUC ([6]; measured here: PEO4 Z-AUC) of -1.44.
In the case of `CC(C)[C@H]1C(=O)N[C@@H](CCCN=C(N)N)C(=O)NCC(=O)N[C@@H](CC(=O)O)C(=O)N[C@H](Cc2ccccc2)C(=O)N1C`, the Potency [1] is reported as “inactive”, the Potency [2] is reported as “inactive” and the Potency [3] is reported as “inactive”. The Potency [4] was “inactive”, the Potency [5] was “inactive” and the Z-AUC [6] was -1.37 (inactive). The Z-AUC [6, 7] was -1.22 and the Z-AUC ([6]; measured here: PEO4 Z-AUC) was -0.795.
With `O=C(C[C@@H]1C/C=C\CCC(=O)O[C@H](c2ccccc2)CNC1=O)NCc1ccc(Cl)cc1` the Potency [1] was “inactive”, the Potency [2] was “inactive” and the Potency [3] was “inactive”. The Potency [4] was “inactive”, the Potency [5] was “inactive” and the Z-AUC [6] was -0.618 (inactive). It also gave a Z-AUC [6, 7] of 0.123 and a Z-AUC ([6]; measured here: PEO4 Z-AUC) of -0.716.
In the case of `CN(C)CCNC(=O)COc1c2cccc1Cc1cccc(c1OCC(=O)NCCN(C)C)Cc1cccc(c1OCC(=O)NCCN(C)C)Cc1cccc(c1OCC(=O)NCCN(C)C)C2`, the activity change, negative = inhibition [1] is reported as -36% [at 8.44 µM] (inactive), the activity change, negative = viability loss [2] is reported as 4.69% [at 9.23 µM] (inactive) and the activity change, negative = cell killing [3] is reported as 5.34% [at 9.23 µM] (inactive). For the same molecule, the outcome [4] was “inactive [at 9.52 µM]”, the outcome [5] was “inactive [at 9.73 µM]” and the Z-AUC [6] was -0.309 (inactive). It also gave a Z-AUC [6, 7] of -0.716 and a Z-AUC ([6]; measured here: PEO4 Z-AUC) of -0.127.
With `Cc1c(CN2CCN(C(=O)[C@H](C)O)CC2)sc2c(N3CCOCC3)nc(-c3cnc(N)nc3)nc12` the Potency [1] was 262 nM (active), the Potency [2] was 0.0417 µM (active) and the Potency [3] was 74.2 nM (active). The Potency [4] was “inactive”, the Potency [5] was “inactive” and the Z-AUC [6] was 0.0318 (inactive). The Z-AUC [6, 7] was 0.386 and the Z-AUC ([6]; measured here: PEO4 Z-AUC) was 0.839.
In the case of `CC(C)(O)[C@H]1CC[C@@](C)([C@H]2[C@@H](O)C[C@@]3(C)[C@@H]4C[C@H](O[C@@H]5O[C@H](CO)[C@@H](O)[C@H](O)[C@H]5O)[C@H]5C(C)(C)[C@@H](O[C@@H]6OC[C@@H](O)[C@H](O)[C@H]6O)CC[C@@]56C[C@@]46CC[C@]23C)O1`, the Potency [1] is reported as “inactive”, the Potency [2] is reported as “inactive” and the Potency [3] is reported as “inactive”. The Potency [4] was “inactive” and the Potency [5] was “inactive”.
With `Nc1nc(F)nc2c1ncn2C1OC(COP(=O)(O)O)C(O)C1O` (stereo not given) the Potency [1] was “inactive” and the Potency [2] was 2.95 µM (active).
With `CC(/C=C1\SC(=S)N(CC(=O)O)C1=O)=C\c1ccccc1` the Potency [1] was “inactive”, the Potency [2] was “inactive” and the Potency [3] was “inactive”. For the same molecule, the Potency [4] was 7.28 µM (active) and 3.21 µM (active), the Potency [5] was 12.8 µM (active) and 12.6 µM (active) and the Z-AUC [6] was 1.25 (inactive). It also gave a Z-AUC [6, 7] of 1.33 and a Z-AUC ([6]; measured here: PEO4 Z-AUC) of 1.77.
In the case of `O=C(O)c1ccc(O)c2ncccc12`, the Potency [1] is reported as “inactive”, the Potency [2] is reported as 20.9 µM (active) and the Potency [4] is reported as “inactive”. The Potency [5] was “inactive”, the Z-AUC [6] was 1.08 (inactive) and the Z-AUC [6, 7] was 0.983. For the same molecule, the Z-AUC ([6]; measured here: PEO4 Z-AUC) was 1.08.
In the case of `Nc1n[n+]([O-])c2ccccc2[n+]1[O-]`, the Potency [1] is reported as “inactive”, the Potency [2] is reported as 18.6 µM (active) and the Potency [3] is reported as 10500 nM (active). The Potency [4] was “inactive”, the Potency [5] was “inactive” and the Z-AUC [6] was -0.469 (inactive). It also gave a Z-AUC [6, 7] of -1.12 and a Z-AUC ([6]; measured here: PEO4 Z-AUC) of -1.08.
For `CCCNC(=O)c1cn2ncnc(Nc3cc(C(=O)NC4CC4)ccc3C)c2c1C`, the Potency [1] was “inactive”, the Potency [2] was “inactive” and the Potency [3] was “inactive”. For the same molecule, the Potency [4] was “inactive”, the Potency [5] was “inactive” and the Z-AUC [6] was -0.306 (inactive). For the same molecule, the Z-AUC [6, 7] was 0.435 and the Z-AUC ([6]; measured here: PEO4 Z-AUC) was 0.239.
